In PubChem BioAssay (NCATS) one finds Potency and activity change, negative = inhibition data, which are given here for 13 molecules.

Each structure is given as a SMILES string. “And” between values parts separate entries of the source, which are not always exact repeats. Identical values can stand only once. Inconclusive results are not listed. Unmarked numbers belong to inactive results. The source made the active and inactive calls. Unless noted, calls come from the whole dose curve; as a rule, active = well fitted curve in either direction with a large enough effect (not every such curve was filed as active); inconclusive = small, poorly fitted or top-dose-only effect, or another doubt; inactive = flat fitted curve, though single readings scatter.

The target of assay [1] is Cytochrome P450 1A2 (Homo sapiens) (UniProt P05177). Briefly: p450-cyp1a2 (AID 410; calls by dose curve; note: potency is the fitted concentration of half-maximal effect;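 for activity change, negative = inhibition: -100% = full effect of reference inhibitor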). The method in brief:
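Human CYP1A2 (20nM) demethylated Luciferin-ME at its Km (100uM) in 100mM KPO4. After 10 min compound preincubation, NADPH regeneration ran the reaction 60 min at room temperature. Luciferin was read by luminescence, normalized to 57 uM furafylline.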

Assay [2] is described as follows: NFAT Signaling Pathway (AID 444).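 Note: carbachol stimulus at about its EC50 of 1 µM final; % is set by controls: 0 for no effect and ±100 for the full control effect.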 The note with it: Jurkat NFAT-bla M1, carbachol, beta-lactamase ratio, 5 h; at 38 µM (top of the series) unless noted. The method in brief:
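Read-out: CCF4 FRET ratio (460 nm/530 nm) after 1 h RT dye loading, used for %activity and AC50 from titration series. Cells: Jurkat NFAT-β-lactamase/M1 line, treated with compound plus 1 uM carbachol for 5 h, 37 °C.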

Assay [3] is described as follows: AP1 Signaling Pathway (AID 357).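 Note: ME-180 reporter cells stimulated with EGF at its EC50 level; % is set by controls: 0 for no effect and ±100 for the full control effect.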 Conditions: ME-180 (cervical carcinoma) AP-1-bla reporter, EGF-induced, beta-lactamase ratio, 5 h; at 38 µM (top of the series) unless noted. The method in brief:
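In this screen, ME-180 cells in Opti-MEM with 0.5% dialyzed FBS received EC50 EGF and compound titrations for 5 h. AP-1 reporter beta-lactamase was detected via CCF4 ratio, giving AC50 for positive and negative modulators.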

Cytochrome P450 1A2 (Homo sapiens), sequence (P05177 whole entry, looked up): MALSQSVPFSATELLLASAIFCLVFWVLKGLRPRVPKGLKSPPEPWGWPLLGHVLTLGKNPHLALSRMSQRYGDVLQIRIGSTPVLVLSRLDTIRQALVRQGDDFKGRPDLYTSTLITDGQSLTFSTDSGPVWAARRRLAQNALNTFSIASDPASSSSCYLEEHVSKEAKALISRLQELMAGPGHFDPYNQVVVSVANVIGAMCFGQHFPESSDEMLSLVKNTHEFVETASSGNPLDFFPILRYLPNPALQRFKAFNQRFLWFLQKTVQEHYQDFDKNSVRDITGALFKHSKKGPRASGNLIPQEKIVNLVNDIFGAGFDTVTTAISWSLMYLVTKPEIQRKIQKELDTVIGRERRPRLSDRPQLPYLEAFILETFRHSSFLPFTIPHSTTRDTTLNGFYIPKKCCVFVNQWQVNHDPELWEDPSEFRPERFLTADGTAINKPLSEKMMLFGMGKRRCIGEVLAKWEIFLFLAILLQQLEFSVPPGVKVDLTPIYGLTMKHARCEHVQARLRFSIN

`CNCCNS(=O)(=O)c1cccc2cnccc12`: the Potency result in assay [1] was “inactive”. The activity change, negative = inhibition in assay [2] was -11.3%.
Turning to `CC(=O)NNC(=O)N1Cc2ccccc2Oc2ccc(Cl)cc21`, the figures for the activity change, negative = inhibition in assay [3] and in assay [2] were -8.52% and 13.5%, respectively.
Regarding `COc1cc(/C=C(\C#N)C(=O)c2ccc(O)c(O)c2)cc(I)c1O`, in assay [1], the Potency was 15.8 µM (active). The activity change, negative = inhibition in assay [2] was 8.66%.
On to `NCCCCN=C(N)N`, for which the activity change, negative = inhibition in assay [3] is -8.22%; in assay [2], -4.07%.
Turning to `c1ccc(CN2CCC3(CCCc4ccccc43)CC2)cc1`, the activity change, negative = inhibition was 11.9% in assay [3] and -19.1% in assay [2].
Turning to `CN(C)CCCc1cc(C(=O)Nc2ccc(-c3ccncc3)cc2)ccc1O`, the Potency in assay [1] is 39.8 µM (active).
The same measure, in the same setting: for `CCCc1c(-c2ccc(O)cc2)nn(-c2ccc(O)cc2)c1-c1ccc(O)cc1` the value was 15.8 µM (active) and 20 µM (active).
With `COc1ccccc1N1CCN(CCCNc2c(C)c(=O)n(C)c(=O)n2C)CC1`, the activity change, negative = inhibition in assay [3] is 8.51%; in assay [2], -22.9%.
With `CCCn1c(=O)c2[nH]c(-c3ccc(S(=O)(=O)O)cc3)nc2n(CCC)c1=O`, the activity change, negative = inhibition is 7.54% in assay [3] and 13.8% in assay [2].
With `O=C(O)C1=CCCN(CCON=C(c2ccccc2)c2ccccc2)C1`, the activity change, negative = inhibition is 5.02% in assay [3] and -1.26% in assay [2].
`O=C(N[C@@H](Cc1ccccc1)C(=O)CCl)OCc1ccccc1`: in assay [1], the Potency is 3.16 µM (active).
`O=C(O)/C=C/c1ccc(O)c(O)c1`: the activity change, negative = inhibition was 5.87% [at 17.2 µM] in assay [3] and -10.8% [at 17.2 µM] in assay [2].
`CCCC(=O)NCCc1c2n(c3ccc(OC)cc13)CCCc1ccccc1-2`: in assay [2], the activity change, negative = inhibition is -6.48%.
